Screens: PubChem BioAssay, National Center for Advancing Translational Sciences (NCATS)
Shiga inhibitor – inhibitors of Shiga toxin in Vero cells; Vero cells, Shiga toxin protein synthesis inhibition reporter; inhibition, % at 38.7 µM; hit rate 9.2% among 290,000; AID 2315; in the data active = inhibition mostly above about 28%, no sharp cut-off; inactive = mostly below about 43%
Tb PYK inh – T. brucei pyruvate kinase inhibition. Q57TT1. TbPYK enzyme, Kinase-Glo Plus ATP luminescence, 45 min. Potency, µM (titrated, usually from 76.8 µM), usual class: inhibitors. hit rate 0.12% among 410,000. AID 624173; also: nearly all actives have a fitted effect of over 50% in size
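Activity of T. brucei pyruvate kinase was followed by Kinase-Glo Plus luminescence after the enzyme reacted 45 min at room temperature with 130 uM ADP (final) and substrate. Test compounds were added before ADP at multiple concentrations.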
Cycloheximide cs – counter-screen for Shiga toxin inhibitors: cycloheximide protein synthesis inhibition; cell reporter, cycloheximide protein synthesis inhibition counterscreen; max response, %; hit rate 12% among 300,000; in the data active = max response mostly above about 13%, no sharp cut-off; inactive = mostly below about 14%; also: read at 38.3 µM for the half of the compounds with a filed dose
LmPK inhibitor – inhibitors of Leishmania mexicana pyruvate kinase. purified LmPK, Kinase-Glo ATP luminescence, 1 h. Potency, µM (top dose mostly 57.5 µM), most hits filed as inhibitors. hit rate 0.37% among 290,000
Target sequence (Q27686 whole entry, looked up): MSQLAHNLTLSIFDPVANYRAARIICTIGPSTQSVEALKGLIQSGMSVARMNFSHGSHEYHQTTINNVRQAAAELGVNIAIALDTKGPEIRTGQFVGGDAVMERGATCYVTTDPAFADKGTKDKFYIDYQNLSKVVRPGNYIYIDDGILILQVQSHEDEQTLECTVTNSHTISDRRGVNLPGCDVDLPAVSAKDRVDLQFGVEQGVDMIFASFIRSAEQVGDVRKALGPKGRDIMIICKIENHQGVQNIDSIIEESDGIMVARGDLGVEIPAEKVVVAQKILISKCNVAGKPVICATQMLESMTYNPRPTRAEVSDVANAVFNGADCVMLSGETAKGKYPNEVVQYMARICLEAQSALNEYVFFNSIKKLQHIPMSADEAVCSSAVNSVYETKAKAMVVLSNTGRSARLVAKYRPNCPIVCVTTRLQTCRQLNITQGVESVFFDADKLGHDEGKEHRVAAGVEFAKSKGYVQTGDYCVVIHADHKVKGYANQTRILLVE
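0.1 nM LmPK, 0.5 mM PEP, 0.1 mM ADP; 50 mM imidazole pH 7.2, 7 mM MgCl2, 50 mM KCl; 1 h RT. Kinase-Glo luminescence readout, normalized to no-enzyme (full inhibition) and uninhibited wells.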
Giardia FBPA inh – inhibitors of Giardia lamblia fructose-1,6-bisphosphate aldolase; hit rate 0.71% among 290,000; purified Giardia FBPA; A8B2U2; Potency, µM (top dose mostly 59.6 µM), actives largely listed as inhibitors; also: nearly all actives have a fitted effect of over 55% in size
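Giardia FBPA (40 nM reagent) was preincubated 10 min at RT with compound (up to 57.5 uM final), then substrate plus GAPDH/TPI/NAD/arsenate coupling system with diaphorase/resazurin was added; resorufin fluorescence (525/598 nm) was read after 20 min.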
RE007 growth inh – less growth of the S. pombe RE007 Vpr strain | Potency, µM (doses to about 92.2 µM), actives largely listed as inhibitors | hit rate 0.21% among 360,000 | S. pombe RE007 Vpr strain, BacTiter-Glo ATP luminescence, 24 h; active = well fitted falling curve with a large enough effect; inconclusive = small, poorly fitted or top-dose-only effect; inactive = no such curve, though single readings can be large or run the other way; also: nearly all actives have a fitted effect of over 50% in size
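Fission yeast RE007 carrying one integrated HIV-1 vpr copy, seeded at OD 0.01 in PMG+AL medium with 23 nL pinned compound. Grown 24 h at 30 degrees; viability read by BacTiter-Glo luminescence after 5 min.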
Of the large screens only hits and unclear results are named; the others gave an inactive call. The full list was thinned out, with hits kept by preference. Unless noted, calls follow the shape of the dose curve; as a rule, active = well fitted curve in the direction sought with a large enough effect; inconclusive = small, poorly fitted or top-dose-only effect, or another doubt; inactive = no such curve, though single readings can be large; an effect the other way counts as inactive or inconclusive.

CC(C)C(=O)NCCc1c[nH]c2ccccc12	none
COC(c1ccccc1)c1nnc(CCC(=O)N(C)CCCC2CCCC2)o1 (configuration not stated)	Shiga inhibitor 46, Cycloheximide cs 27
COc1ccc(C(=O)/C=C/c2ccccc2)c(O)c1	Shiga inhibitor 54, Cycloheximide cs 70, RE007 growth inh inconclusive
Cc1ccn2c(Nc3ccc4c(c3)OCO4)c(-c3ccccn3)nc2c1	Shiga inhibitor 39, Cycloheximide cs 77
CCc1c(C)nc2[nH]nc(-c3ccccc3)n2c1=O	Cycloheximide cs 15
COc1ccc(C(=O)C=CNNC(=O)c2ccc(Cl)cc2)cc1	Cycloheximide cs 16 (no result: Shiga inhibitor)
N/C(=N\N=C\c1ccc2c(c1)OCO2)c1nonc1N	Shiga inhibitor 74.7, Cycloheximide cs 45.0, LmPK inhibitor 11.2µM
O=C(c1ccco1)N1CCN(C(c2ccc(Cl)cc2)c2nnnn2Cc2ccccc2)CC1 (configuration not stated)	Cycloheximide cs 13
CSc1ccccc1OCc1cc(C(=O)N(C)C(C)c2nc(C)cs2)no1 (configuration not stated)	Cycloheximide cs 18 (no result: Giardia FBPA inh)
CC(C)N(Cc1nc(-c2ccc(Cl)cc2)no1)C(=O)c1ccco1	none (no result: Shiga inhibitor, Cycloheximide cs, LmPK inhibitor, Giardia FBPA inh, RE007 growth inh)
CN1C(=O)/C(=C\c2ccc(N(C)C)cc2)OC1=S	Cycloheximide cs 11.6
O=S(=O)(NCCc1csc(-c2ccc(F)cc2)n1)c1ccc(Cl)cc1	none (no result: Shiga inhibitor, Cycloheximide cs, LmPK inhibitor, Giardia FBPA inh, RE007 growth inh)
N#Cc1ccccc1NC(=O)c1ccc(-c2ccccc2Cl)o1	Shiga inhibitor 123, Cycloheximide cs 30
COC(=O)NCC(C)OC(=O)Nc1ccc(Cl)cc1 (configuration not stated)	Shiga inhibitor 54.9
CCS(=O)(=O)N1CCc2cc(C(=O)NCc3ccc(Cl)cc3)ccc21	none (no result: Shiga inhibitor, Cycloheximide cs, LmPK inhibitor, Giardia FBPA inh, RE007 growth inh)
CCC(C(=O)Nc1cccc(C#N)c1)n1nc(-c2ccccc2)ccc1=O (configuration not stated)	none (no result: Shiga inhibitor, Cycloheximide cs, LmPK inhibitor, Giardia FBPA inh, RE007 growth inh)
NCCC[C@H](N)CC(=O)N[C@H]1CNC(=O)[C@@H]([C@@H]2C[C@H](O)N=C(N)N2)NC(=O)/C(=C/NC(N)=O)NC(=O)[C@@H](CO)NC(=O)[C@@H](CO)NC1=O	none (no result: Shiga inhibitor, Tb PYK inh, Cycloheximide cs, LmPK inhibitor, RE007 growth inh)
CCCNC(=O)OC[C@@H]1O[C@H](CCO/N=C\c2ccc(C(=O)N3[C@H](c4ccc(C)cc4)[C@@H](C)CC[C@H]3C(=O)OC)cc2)C=C[C@@H]1Oc1ccc(OC)cc1	none (no result: Shiga inhibitor, Tb PYK inh, Cycloheximide cs, LmPK inhibitor, RE007 growth inh)
CC(C)n1nnnc1SCC(=O)Nc1ccc2c(c1)OCCO2	Shiga inhibitor 117, Cycloheximide cs 57 (no result: Tb PYK inh, RE007 growth inh)
O=C(Nc1cccnc1)c1cc(-c2ccc(Cl)cc2Cl)on1	Shiga inhibitor 63, Cycloheximide cs 28 (no result: Giardia FBPA inh)
CCCCC(=O)Nc1cccc(NC(=O)c2ccc3c(c2)OCO3)c1	Cycloheximide cs 14
COc1ccc(N2C(=O)CC(N3CCC(c4nc5ccccc5[nH]4)CC3)C2=O)cc1 (configuration not stated)	RE007 growth inh 40µM
CCN(C(=O)c1cn(CC)c(=O)c2cc(OC)c(OC)cc12)c1ccccc1F	none (no result: Shiga inhibitor, Cycloheximide cs, LmPK inhibitor, Giardia FBPA inh, RE007 growth inh)
CCOc1ccc(NC(=O)CC2C(=O)N(c3cccc(C)c3)C(=O)N2CCC2=CCCCC2)cc1 (configuration not stated)	none (no result: Shiga inhibitor, Cycloheximide cs, LmPK inhibitor, Giardia FBPA inh, RE007 growth inh)
COc1ccc(-c2cc(C(=O)Oc3cccc(C)c3C)c3ccccc3n2)cc1	none (no result: Shiga inhibitor, Cycloheximide cs, LmPK inhibitor, Giardia FBPA inh, RE007 growth inh)
Cc1ccc2c(COC(=O)c3n[nH]c4ccccc34)cc(=O)oc2c1	Shiga inhibitor 78, Cycloheximide cs 32
O=C(CCc1c[nH]c2ccccc12)NCc1ccncc1	none
CC(C)[C@H](NC(=O)[C@@H]1Cc2ccccc2CN1)C(=O)Nc1ccc2c(c1)OCO2	Cycloheximide cs 22.9 (no result: Giardia FBPA inh)
CN(C)c1ccc(C(=S)N2CCN(c3ccc([N+](=O)[O-])cc3)CC2)cc1	Tb PYK inh inconclusive, Giardia FBPA inh 7.9µM
Clc1ccc(-n2ncc3c(NC4CCCC4)ncnc32)cc1	none (no result: Shiga inhibitor, Cycloheximide cs, LmPK inhibitor, Giardia FBPA inh, RE007 growth inh)
COc1cc(C(=O)OCC(=O)c2cc(C)n(C)c2C)cc(OC)c1OC	none
CCNC(=O)c1c(NC(=O)c2nc(S(=O)(=O)CC)ncc2Cl)sc2c1CCCC2	none (no result: Shiga inhibitor, Cycloheximide cs, LmPK inhibitor, Giardia FBPA inh, RE007 growth inh)
CC(C)(C)OC(=O)CNC(=O)c1[nH]cnc1C(=O)NCCCCCNC(=O)OC(C)(C)C	Giardia FBPA inh inconclusive
O=c1[nH][nH]c(=O)c2c(NS(=O)(=O)c3ccccc3)cccc12	Shiga inhibitor 62, Cycloheximide cs 36
CN(C)c1ccc(C=NNC(=O)c2cccnc2)cc1	none (no result: Shiga inhibitor, Cycloheximide cs, LmPK inhibitor, Giardia FBPA inh)
O=C(Nc1nnc(CCc2ccccc2)s1)c1ccc(F)cc1	none
Cn1c(C(=O)N2CCCC(C(=O)NCCc3ccccc3)C2)cc2sccc21 (configuration not stated)	Shiga inhibitor 61, Tb PYK inh inconclusive, Cycloheximide cs 18
O=C(Nc1nccs1)c1ccc(-c2ccccc2Cl)o1	Shiga inhibitor 76, Cycloheximide cs 44
CN(CC(=O)Nc1ccccc1)CC(=O)Nc1ccccc1Cl	Shiga inhibitor 31, Cycloheximide cs 19
